ELG1 DNA repair: ELG1-dependent DNA repair inhibition; AID 504467; 330,000 tested, 2.3% active; HEK293T ELG1-luciferase reporter, luminescence, 16 h; DNA damage induced by 5-fluorouridine; Potency, µM (top dose mostly 46.1 µM), for the others: at the highest dose activity change, negative = inhibition, hits mostly inhibitors; also: potency is read from the fitted curve at half-maximal effect; nearly all actives have a fitted effect of over 55% in size
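Overnight (16 hr) co-exposure of 2,000 cells/well to 5-fluorouridine and compound at 37 °C preceded detection. Luciferase was quantified via ONE-Glo luminescence; loss of signal denotes inhibition.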
TDP1 cell CPT: DT40-hTDP1 cell growth loss with CPT; chicken DT40 Tdp1-/-;hTDP1 cells + 20 nM CPT, ATP luminescence, 48 h; 420,000 tested, 12% active; Potency, µM (doses to about 46.2 µM), for inactives: at the top dose activity change, negative = growth inhibition, actives largely listed as inhibitors; AID 686979; also: potency is read from the fitted curve at half-maximal effect; nearly all actives have a fitted effect of over 55% in size
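Cell growth measured by CellTiter-Glo luminescence after a minimum 48 h, 37 C compound exposure with 20 nM CPT in Tdp1-knockout DT40 cells stably expressing hTDP1, seeded 400/well; qHTS titration format.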
IL1B secr inh: inflammasome signaling inhibition, IL-1 beta readout | THP-1 LPS/ATP IL-1B secretion, AlphaLISA, 16 h; stronger effect = lower value | activity change, % at 57.5 µM | 360,000 tested, 4.7% active; in the data active = activity change below about -50%; inconclusive = mostly about -30% to -49%
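Secreted IL-1B measured by AlphaLISA bead assay after 16 h compound exposure of THP-1 cells; compounds (final up to 57.5 uM) added 1 h before LPS (250 ng/mL) and ATP (1.25 mM) stimulation; lower signal means less secretion.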
VP16 counter: inhibits Gal4-VP16 luciferase reporter, ROR gamma counter-screen; Drosophila S2 Gal4-VP16 UAS-luciferase, luminescence, 20 h; Potency, µM (top dose mostly 53.6 µM), for the others: at the highest dose activity, negative = inhibition, usual class: inhibitors; 310,000 tested, 3.5% active; AID 2546;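 also: Gal4-VP16 expression switched on by copper sulfate through the metallothionein promoter; potency is read from the fitted curve at half-maximal effect; nearly all actives have a fitted effect of over 50% in size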
RORg inh: ROR gamma (mouse) transcription inhibition. Potency, µM (series often up to 53.6 µM), without a hit: at the top dose activity change, negative = inhibition, usual class: inhibitors. AID 2551. 310,000 tested, 5.4% active. Drosophila S2 Gal4-RORgamma UAS-luciferase reporter, 20 h; also: potency is read from the fitted curve at half-maximal effect; nearly all actives have a fitted effect of over 60% in size
Target sequence (P51450 whole entry, looked up, the tested form may be a part): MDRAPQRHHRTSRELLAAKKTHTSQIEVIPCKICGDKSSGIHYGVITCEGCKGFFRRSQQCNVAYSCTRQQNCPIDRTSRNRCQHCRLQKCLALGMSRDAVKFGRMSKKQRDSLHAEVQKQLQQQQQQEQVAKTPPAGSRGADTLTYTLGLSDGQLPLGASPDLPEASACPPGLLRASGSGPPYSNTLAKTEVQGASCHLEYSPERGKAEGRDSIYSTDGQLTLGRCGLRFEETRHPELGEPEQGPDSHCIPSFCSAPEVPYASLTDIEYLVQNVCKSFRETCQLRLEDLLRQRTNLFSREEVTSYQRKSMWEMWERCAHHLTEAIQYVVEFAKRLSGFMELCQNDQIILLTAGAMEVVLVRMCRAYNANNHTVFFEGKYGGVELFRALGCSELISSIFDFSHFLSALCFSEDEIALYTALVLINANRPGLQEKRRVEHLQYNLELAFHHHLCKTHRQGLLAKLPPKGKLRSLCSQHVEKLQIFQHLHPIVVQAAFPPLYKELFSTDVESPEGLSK
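A Gal4/UAS one-hybrid system in insect cells: metallothionein-promoter Gal4–ROR gamma fusion plus Photinus luciferase reporter. Copper sulfate 700 uM final, 20 hr ambient incubation, luminescent detection after 10 min with reagent.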
TDP1 cell noCPT: qHTS for Inhibitors of human tyrosyl-DNA phosphodiesterase 1 (TDP1): qHTS in cells in absence of CPT. DT40 Tdp1-/- hTDP1 cells, no CPT, ATP luminescence, 48 h. AID 686978, 2013. Potency, µM (doses to about 46.2 µM), inactives show top-dose activity change, negative = growth inhibition, usual class: inhibitors. 420,000 tested, 15% active; also: potency is read from the fitted curve at half-maximal effect; nearly all actives have a fitted effect of over 55% in size
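Chicken DT40 Tdp1-/- cells stably complemented with human TDP1 were seeded at 400 cells/well with DMSO in place of 20 nM camptothecin. After compound pinning, cells grew at least 48 hr at 37 °C; viability read by CellTiter-Glo luminescence.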
* marks the source's active call; other numbers are inactive results; u = inconclusive; x = no result given; [ ] = dose if it differs, or a comment. This is a sample that favours compounds with a hit; in the whole collection about 21% have one here. Unless noted, calls follow the shape of the dose curve; as a rule, active = well fitted curve in the direction sought with a large enough effect; inconclusive = small, poorly fitted or top-dose-only effect, or another doubt; inactive = no such curve, though single readings can be large; an effect the other way counts as inactive or inconclusive. % is scaled to controls: 0 for no effect and ±100 for the full control effect.

SMILES	ELG1 DNA repair	TDP1 cell CPT	IL1B secr inh	VP16 counter	RORg inh	TDP1 cell noCPT
COC(=O)c1ccccc1NC(=S)N(Cc1ccc2c(c1)OCO2)Cc1cc2cc(OC)ccc2[nH]c1=O	10µM*	9.2µM*	0	u	33%	16µM*
OC(COc1ccc(Br)cc1)CN1CCN(c2ccccc2)CC1 (stereo not drawn)	13%	u	-14	-10%	-12%	u
COc1ccc(C2/C=C\CN(C(=O)c3ccccc3)[C@H](Cc3ccccc3)C(=O)N2Cc2ccc(F)cc2)cc1 (stereo partly drawn)	-13%	21µM*	4	16%	u	15µM*
CCOC(=O)c1cc(C)n(CC2CCC(C(=O)Nc3ccc(C)c(F)c3)CC2)c1C (stereo not drawn)	x	u	x	x	x	-27%
O=C(c1cc(C(F)(F)F)cc(C(F)(F)F)c1)N1CCC2(CCCN(Cc3nccs3)C2)CC1	x	u	x	-10%	3%	u
O=C(CN1C(=O)NC2(CCCCCCC2)C1=O)NCc1ccccc1	28%	-12%	1	x	x	2%
Cc1ccc(-n2nc(C(=O)N3CCN(c4ccccc4)CC3)c(=O)n(C)c2=O)cc1	x	-9%	x	x	x	-17%
CCOC1=C2[C@H](c3ccccc3)N(S(=O)(=O)c3ccccc3)C[C@H]2n2c(=O)n(-c3ccccc3)c(=O)n2C1	x	-29%	-7	x	x	-23%
COc1ccc(C2CC(c3cccs3)=NN2C(=O)CCC(=O)O)cc1 (stereo not drawn)	-7%	-8%	5	6%	-12%[1.91 µM]	-12%
Cc1ccc2nc(N(CCCN(C)C)C(=O)CS(=O)(=O)c3ccccc3)sc2c1	19%	-16%	-21	x	x	-8%
COc1ccc(CCN(C(=S)Nc2ccccc2)C2CC(=O)N(c3ccccc3)C2=O)cc1 (stereo not drawn)	5%	u	19	-2%	-2%	u
O=C1NC[C@H](CCCCN2C[C@H](Cc3ccc(O)cc3)N(CCC3CCCCC3)C(=O)C2=O)N(CCC2CCCCC2)C1=O	x	-3%	u	x	x	-10%
COc1ccc(OC)c(-c2csc(NC(=O)CSc3ccc([N+](=O)[O-])cc3)n2)c1	u	u	-69*	u	3%	16µM*
Cc1cccc(Oc2coc3cc(OCC(=O)NC4CCCCC4)ccc3c2=O)c1	x	21µM*	x	x	x	23µM*
CC(=O)NC1(C(=O)O)CCCC1	7%	-12%	3	-9%	0%	-23%
CC(NC(=O)c1cn(C)c2ccc(S(=O)(=O)N3CCCC3)cc2c1=O)c1ccccc1 (stereo not drawn)	3%	u	-8	-23%	12%	-11%
CCC1(c2ccccc2)NC(=O)N(CC(=O)Nc2cc(S(=O)(=O)N3CCCCCC3)ccc2OC)C1=O (stereo not drawn)	u	16µM*	-3	x	x	21µM*
CCn1ccnc1CN1CCc2c([nH]c3ccccc23)C1C1CCCCC1 (stereo not drawn)	-14%	u	29	u	13µM*	26µM*
Cc1cc(C)c2cccc(NC(=S)NC(=O)c3ccccc3)c2n1	u	16µM*	22	3.2µM*	u	13µM*
O=C(CCSc1ccc(Cl)cc1)N1CCN(S(=O)(=O)c2ccccc2)CC1	u	21µM*	-13	x	x	18µM*
COc1ccc(C(=O)Nc2cccc(C(=O)N/N=C/c3ccc(OC)cc3OC)c2)cc1	u	-24%	-18	14µM*	10µM*	-1%
COc1ccc2c(c1)CC(C(=O)NCCCN1CCN(c3ccc(F)cc3)CC1)CO2 (stereo not drawn)	x	21µM*	x	x	x	26µM*
C=CCn1c(SCC(=O)NC2CCS(=O)(=O)C2)nnc1-c1cc2c(s1)CCC(CC)C2 (stereo not drawn)	u	-12%	u	16%	u	u
CCn1cc(C(=O)N2CCN(c3cccc(Cl)c3)CC2)c(=O)c2cc(S(=O)(=O)N3CCOCC3)ccc21	x	12%	x	x	x	-18%
COc1cccc(-n2c(-c3ccc4[nH]c(C)c(C)c4c3)n[nH]c2=S)c1	u	u	-4	5%	u	u
SMILES	ELG1 DNA repair	TDP1 cell CPT	IL1B secr inh	VP16 counter	RORg inh	TDP1 cell noCPT
O=C(c1ccc2c(c1)N(Cc1ccc(F)cc1)CCS2)N1CCN(c2ccccc2)CC1	x	21µM*	x	x	x	23µM*
COCCN(C(=O)c1ccco1)c1nc(-c2ccc(OC)cc2)cs1	x	26µM*	24	x	x	16µM*
CCOC(=O)C[N+](C)(C)CCOC1CC2CCC1(C)C2(C)C (stereo not drawn)	-10%	16µM*	-5	-1%	24%	7.3µM*
O=[N+]([O-])c1ccccc1S(=O)(=O)N1CCCC(C(F)(F)F)C1 (stereo not drawn)	-7%	0%	2	2%	5%	u
CCC1C/C(=C\c2cc(OC)c(OC)cc2OC)C(=O)/C(=C/c2cc(OC)c(OC)cc2OC)C1 (stereo not drawn)	6.5µM*	u	-70*	-21%	24%	13µM*
CCOC(=O)N1CCN(C(=O)c2ccc3c(c2)N(Cc2ccc(F)cc2)CCS3)CC1	-22%	8.2µM*	21	-20%	37%	9.2µM*
Cc1cc(C(=O)COC(=O)CN=C2NS(=O)(=O)c3ccccc32)c(C)n1CCc1ccc(Cl)cc1	-8%	1%	-14	19%	21%	u
CCn1c(=O)c(C(=O)Nc2ccccc2)c(O)c2ccccc21	0%	u	16	-3%	18%	u
Cc1ccc(NS(=O)(=O)c2ccc3[nH]c4c(c3c2)CCCCCC4)cc1	x	26µM*	x	x	x	u
COc1ccc(S(=O)(=O)N2CCCCCC2)cc1C(=O)N1CCN(C(C)=O)CC1	x	-7%	-12	x	x	-1%
COC(=O)c1cnc(NCc2ccc(F)cc2)c2ccccc12	x	-29%	x	x	x	u
Cc1ccc(C)c(NC(=O)C(Sc2nncn2C)c2ccccc2)c1 (stereo not drawn)	4%	2%	0	-8%	-16%	-8%
Cc1ccc(-c2ccc(CN3C(CC(C)C)C(=O)N(Cc4cn(CCC5OCCO5)nn4)CCS3(=O)=O)cc2)cc1 (stereo not drawn)	x	15µM*	-21	x	x	13µM*
O=S(=O)(Nc1nc2ccccc2nc1Nc1ccc(N2CCOCC2)cc1)c1cc(Cl)ccc1Cl	u	u	32	1%	u	13µM*
Nc1ncc(O)c(N)n1	x	x	x	-6%	10%	x
O=C(c1ccc(Br)cc1)C(CN1CCOCC1)c1ccccc1 (stereo not drawn)	u	1.3µM*	-98*	20µM*	16µM*	2.1µM*

Source: PubChem BioAssay
